Source: PubChem BioAssay (several laboratories)
AI-2 QS modul: modulators of Vibrio harveyi AI-2 quorum sensing system; Vibrio harveyi JMH597 AI-2 luminescence/OD600 ratio, 9 h; stronger effect = lower value; strain lacks LuxN and CqsS sensors; 0 = neutral-control median; activity change, % at 7.5 µM; 0.4% of 300,000 active; AID 2094; in the data active means activity change below about -75%, passing the limit was not always enough;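 further: luminescence divided by OD600 gain over 9 h not by final OD600 alone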
ARNT TACC3 PPI: disruptors of human ARNT/TACC3 interaction; AlphaScreen His-ARNT PAS-B/GST-TACC3 binding, luminescence; TACC3 fragment carries E629A point mutation; 0.66% of 390,000 active; Q9Y6A5; inhibition, % at 9.99 µM; AID 623870;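 active means mean inhibition of replicates at least 50% and at least half of replicates each reaching 50%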;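 further: 0% = complete ARNT plus TACC3 wells and 100% = ARNT alone without TACC3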
HGIII-sPLA2 inh: Inhibits HGIII-sPLA2 liposome hydrolysis, primary screen; Q9NZ20; QFRET BODIPY PC-A2 liposome hydrolysis, fluorescence; inhibition, % at 12.2 µM; 0.56% of 370,000 active; AID 743126;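 active means inhibition above mean plus 3 SD of compounds lying within the high and low control bounds, cut at about 19% in these data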;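 further: 0% = median of test compound wells and 100% = no enzyme DMSO wells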
Rin1 Abl inh: human Rin1-Abl interaction inhibition; P00519+Q13671; TR-FRET Rin1/Abl binding, biochemical; inhibition, % at 7.35 µM; 0.4% of 360,000 active; AID 588664; in the data active means inhibition above about 5%, passing the limit was not always enough
sPLA2 confirm: human GIII-sPLA2 inhibition, confirmation | shares compounds with HGIII-sPLA2 inh | inhibition, % at 12.2 µM | recombinant hGIII-sPLA2, BODIPY PC-A2 QFRET fluorescence | 34% of 2,000 active;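 active means mean inhibition across triplicates above the hit cutoff set in the earlier primary screen, cut at about 19% in these data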;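 further: 0% = enzyme with DMSO and 100% = DMSO wells lacking enzyme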
BODIPY interf: counter-screen for HGIII-sPLA2 inhibitors: 535nm fluorescence interference | BODIPY FL product fluorescence interference, QFRET | inhibition, % at 12.2 µM | 8.5% of 2,000 active | shares compounds with HGIII-sPLA2 inh | AID 743282;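 active means average inhibition above the solvent-only control mean plus 3 SD, cut at about 6% in these data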;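 further: 0% = DMSO with substrate plus product and 100% = DMSO with substrate alone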
BODIPY interf DR: 535nm optical interference dose response, HGIII-sPLA2 counter-screen | AID 743455 | 240 tested, under 10 active | IC50, µM | BODIPY FL product fluorescence interference, cell-free | shares compounds with HGIII-sPLA2 inh;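 active means IC50 at or below 10 µM; inactive means IC50 above 10 µM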
Starred values were filed as active, the others as inactive; . = no result shown. Sampled rows, rich in hits. Any-hit rate of the full collection: about 1.5%.

SMILES	AI-2 QS modul	ARNT TACC3 PPI	HGIII-sPLA2 inh	Rin1 Abl inh	sPLA2 confirm	BODIPY interf	others
COc1ccccc1CCNC(=O)c1cc(-c2ccccn2)nc2ccccc12	.	0	20*	-7	-7	-22
CCc1cccc2c(C(=O)CCl)c[nH]c12	17	4	19	-2	.	.
CCC(=O)N1C[C@@H](C)[C@H](OC)CN(C)C(=O)c2cc(NC(=O)C3CC3)ccc2OC[C@@H]1C	.	-11	.	.	.	.
COCC(=O)N1C[C@@H]2[C@H](c3ccccc31)[C@H](CO)N2C(=O)c1ccncc1	.	0	.	.	.	.
O=C(NC(=S)NNC(=O)c1ccccc1O)c1ccc([N+](=O)[O-])cc1	15	36	39*	1	29*	1	BODIPY interf DR=>122
O=C(NNC(=O)c1ccccc1O)c1ccc(Cl)c(S(=O)(=O)N2CCCCC2)c1	30	4	20*	2	6	1
C[C@@H]1CN([C@@H](C)CO)C(=O)c2cccc(NC(=O)C3CC3)c2O[C@@H]1CN(C)S(=O)(=O)c1cn(C)cn1	.	-5	.	.	.	.
NC(c1csc(Nc2nncc3ccccc23)n1)C1CCCCC1 (stereo not drawn)	.	.	20*	1	8	-21
CN(C)c1ccc(NC(=O)c2ccc3c(c2)nnn3C)cc1	5	-3	18	-1	.	.
O=C(CC1CC1)Nc1ccc2c(c1)[C@H]1C[C@@H](CC(=O)NC3CCCCC3)O[C@H](CO)[C@H]1O2	.	-5	.	.	.	.
CCNC1CCS(=O)(=O)C1 (stereo not drawn)	26	-4	22*	-2	2	-3
Cc1cc(C)nc(SCc2cc(=O)c(OC(=O)c3ccc(Cl)c([N+](=O)[O-])c3)co2)n1	5	-1	22*	-2	-17	-11
Cc1ccc(/C=N\NC(=O)Cn2c(C)nc3ccccc32)o1	-3	-2	0	1	.	.
Cc1cccc(C(=O)Oc2c(Br)cc(Br)cc2/C=N/NC(=O)c2ccncc2)c1	4	.	-3	2	.	.
NCCOc1ccc(C23CC4CC(CC(C4)C2)C3)cc1	48	3	31*	0	14	-29
CO[C@H]1CN(C)C(=O)c2cc(NC(=O)C3CC3)ccc2OC[C@H](C)N(CCC(F)(F)F)C[C@@H]1C	.	1	.	.	.	.
CC(C)n1cc(C(N)=S)c(=O)n(Cc2ccccc2)c1=O	25	-1	21*	0	12	-4
COc1ccc(C)cc1NCc1ccc([N+](=O)[O-])cc1	12	-2	19*	0	15	-2
COc1ccccc1S(=O)(=O)N[C@H]1C=C[C@H](CC(=O)N2CCOCC2)O[C@H]1CO	.	-1	.	.	.	.
CN(C)c1ccc(NC(=O)/C=C/c2c(Cl)cccc2Cl)cc1	19	-4	31*	-2	18	8.4*
Cc1ccc(S(=O)(=O)NCC[C@H]2CC[C@@H](NC(=O)CCN3CCCCC3)[C@H](CO)O2)cc1	.	-16	.	.	.	.
CCOc1ccccc1NC(=S)Nc1ncccc1C	5	18	23*	-2	8	-3
COc1ccc(CNC(=O)CSc2cccc3cccnc23)cc1	25	-3	-4	-5	.	.
COc1ccc(CN(C)C[C@@H]2Oc3ccc(NC(=O)Cc4cn(C)c5ccccc45)cc3C(=O)N([C@@H](C)CO)C[C@@H]2C)cc1	.	1	.	.	.	.
CC(C)CCC(CCNCc1ccccn1)c1ccc2c(c1)OCO2 (stereo not drawn)	28	8	23*	2	-25	-26
SMILES	AI-2 QS modul	ARNT TACC3 PPI	HGIII-sPLA2 inh	Rin1 Abl inh	sPLA2 confirm	BODIPY interf	others
CCCNC(=O)C[C@H]1CC[C@H]2[C@@H](COc3ccc(NC(=O)NC(C)C)cc3C(=O)N2C)O1	.	-5	.	.	.	.
COC(=O)[C@@H]1[C@@H](CO)[C@@H]2Cn3c(ccc(-c4ccccc4OC)c3=O)[C@@H]2N1CC1CCOCC1	.	1	.	.	.	.
CC(C)C1Cc2[nH]c(=S)[nH]c(=O)c2C(c2ccc(Cl)cc2)O1 (stereo not drawn)	.	.	20*	2	5	-12
COc1ccc(NC(=O)Nc2cnccn2)cc1	-4	-6	22*	2	2	-4
C[C@H]1CN([C@@H](C)CO)C(=O)Cc2cc(NC(=O)Nc3ccc4c(c3)OCO4)ccc2O[C@@H]1CN(C)C	.	25	.	.	.	.
C[C@H](CO)N1C[C@H](C)[C@H](CN(C)Cc2ccccc2)OCCCC[C@H](C)Oc2ccc(NC(=O)CCCN(C)C)cc2C1=O	.	-2	.	.	.	.
Oc1c(Cl)cc(Cl)cc1/C=N/NC(=S)NC1CC2C=CC1C2 (stereo not drawn)	16	-1	45*	2	61*	14*
CNC(=S)NNC(=O)COc1ccc(C)c(C)c1	7	4	28*	-3	26*	-1
COc1ccc(NC2CS(=O)(=O)CC2NCc2ccccc2)cc1 (stereo not drawn)	31	0	21*	-1	5	-5
C/C(CC(=O)NC1CCCCC1)=N\NC(=O)c1ccccn1	24	13	-3	3	.	.
C#CCOCCOCCOCCNc1nc(N2CCN(C(=O)[C@H](CCCCN)n3cc([C@@H](N)C(C)CC)nn3)CC2)nc(N2CCN(C(=O)[C@H](CCCCN)n3cc([C@@H](N)C(C)CC)nn3)CC2)n1 (stereo partly drawn)	.	.	20*	.	-2	-44
Nc1ccc(Oc2cc(N)cc(Oc3ccccc3)c2)cc1	28	3	23*	-2	10	-2
C[C@@H]1CN([C@H](C)CO)C(=O)c2cc(-c3cccc(C#N)c3)cnc2O[C@@H]1CN(C)C(=O)c1ccccn1	.	4	.	.	.	.
Cc1cccc2sc(=S)[nH]c12	.	.	24*	1	20*	-4
Cn1c(C(=O)Nc2ccc3c(c2)OCO3)cc2c(=O)n(C)c3ccccc3c21	19	.	-1	-3	.	.
CCCC(=O)Nc1ccc2c(c1)C(=O)N(C)[C@@H]1CC[C@@H](CC(=O)NCCOC)O[C@@H]1CO2	.	-10	.	.	.	.
O=C(CSc1nc2[nH]ncc2c(=O)[nH]1)NCc1ccc(F)cc1	28	-2	96*	1	5	-4
CCOC(=O)CNc1ncc([N+](=O)[O-])cc1C#N	29	.	22*	0	-3	-8
O=C(NC1CCC1)[C@@H]1[C@@H](CO)[C@@H]2Cn3c(ccc(C4=CCCC4)c3=O)[C@H]1N2C(=O)c1ccccc1	.	-14	.	.	.	.
